# From paper PMC7862700, “An all-to-all approach to the identification of sequence-specific readers for epigenetic DNA modifications on cytosine”
# Key:
# Assay in all cases: DAPPL (digital affinity profiling via proximity ligation, sequencing); 10 mM Tris-HCl pH 7.5, 50 mM NaCl, 1 mM DTT, 4% glycerol, room temperature, 30 min; GST-TFs on glutathione beads, 16-mer random dsDNA library, 0.1% formaldehyde crosslink after washing; high values mean tight binding
# FLI1 = target: T1, FLI1 (Homo sapiens, UniProt Q01543 1-452); details: protein: recombinant; tags: N-terminal GST; dsDNA, one strand shown
# T1 sequence: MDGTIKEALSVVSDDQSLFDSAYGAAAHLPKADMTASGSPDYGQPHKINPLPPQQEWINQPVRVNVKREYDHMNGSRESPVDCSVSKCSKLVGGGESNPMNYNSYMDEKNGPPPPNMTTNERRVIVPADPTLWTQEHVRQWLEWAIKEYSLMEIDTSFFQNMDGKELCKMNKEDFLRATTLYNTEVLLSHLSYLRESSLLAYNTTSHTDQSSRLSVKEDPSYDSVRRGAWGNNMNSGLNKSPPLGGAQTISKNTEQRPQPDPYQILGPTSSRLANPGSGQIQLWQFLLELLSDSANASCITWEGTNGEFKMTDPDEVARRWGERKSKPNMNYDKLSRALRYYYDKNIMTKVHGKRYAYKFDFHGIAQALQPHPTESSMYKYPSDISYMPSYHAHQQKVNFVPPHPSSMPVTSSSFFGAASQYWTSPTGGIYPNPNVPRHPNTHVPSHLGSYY
# In short: (§1)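 Beads coated with glutathione captured GST-fused human transcription factors that had been expressed in yeast, and the factors were then given DNA barcodes and pooled with a tag-only sample. The pools were incubated with 200 nmole of a random double-stranded 16-mer DNA library in Tris/NaCl/DTT/glycerol buffer for 30 min at room temperature, washed, crosslinked with 0.1% formaldehyde and proximity-ligated with BsaI/T4 ligase at 37 °C for 1 h. PCR amplification and Illumina NextSeq500 sequencing came last. Binding signal is each hexamer's read frequency for a factor divided by its frequency for the tag-only sample.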
# ELK1 = target: T2, ELK1 (Homo sapiens, UniProt P19419 1-428); details: protein: recombinant; tags: N-terminal GST; dsDNA, one strand shown
# T2 sequence: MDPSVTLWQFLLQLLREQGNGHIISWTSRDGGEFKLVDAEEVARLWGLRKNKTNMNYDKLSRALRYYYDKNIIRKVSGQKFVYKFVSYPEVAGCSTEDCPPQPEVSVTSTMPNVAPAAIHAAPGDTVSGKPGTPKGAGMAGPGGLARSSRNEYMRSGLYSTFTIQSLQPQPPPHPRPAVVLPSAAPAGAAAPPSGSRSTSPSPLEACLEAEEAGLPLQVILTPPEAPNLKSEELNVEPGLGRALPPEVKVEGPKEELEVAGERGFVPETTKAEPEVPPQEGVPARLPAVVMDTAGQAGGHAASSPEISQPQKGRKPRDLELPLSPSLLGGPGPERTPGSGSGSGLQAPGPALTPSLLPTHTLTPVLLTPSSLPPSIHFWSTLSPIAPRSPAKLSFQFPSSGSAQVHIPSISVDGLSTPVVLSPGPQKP
# In short: as §1
# GABPA = target: T3, GABPA (Homo sapiens, UniProt Q06546 1-454); details: protein: recombinant; tags: N-terminal GST; dsDNA, one strand shown
# T3 sequence: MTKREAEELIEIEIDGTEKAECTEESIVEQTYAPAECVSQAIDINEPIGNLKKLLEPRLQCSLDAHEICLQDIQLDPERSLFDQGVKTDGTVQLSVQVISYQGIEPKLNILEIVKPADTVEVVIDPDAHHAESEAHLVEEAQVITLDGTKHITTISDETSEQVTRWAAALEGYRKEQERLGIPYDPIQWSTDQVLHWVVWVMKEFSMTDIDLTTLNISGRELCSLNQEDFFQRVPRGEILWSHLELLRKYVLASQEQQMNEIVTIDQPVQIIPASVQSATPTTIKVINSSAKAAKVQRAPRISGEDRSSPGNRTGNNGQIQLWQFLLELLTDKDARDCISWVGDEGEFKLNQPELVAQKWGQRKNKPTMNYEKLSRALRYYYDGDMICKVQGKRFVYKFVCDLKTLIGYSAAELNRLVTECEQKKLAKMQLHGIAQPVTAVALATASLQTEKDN
# In short: as §1
# ERG = target: T4, ERG (Homo sapiens, UniProt P11308 1-479); details: protein: recombinant; tags: N-terminal GST; dsDNA, one strand shown
# T4 sequence: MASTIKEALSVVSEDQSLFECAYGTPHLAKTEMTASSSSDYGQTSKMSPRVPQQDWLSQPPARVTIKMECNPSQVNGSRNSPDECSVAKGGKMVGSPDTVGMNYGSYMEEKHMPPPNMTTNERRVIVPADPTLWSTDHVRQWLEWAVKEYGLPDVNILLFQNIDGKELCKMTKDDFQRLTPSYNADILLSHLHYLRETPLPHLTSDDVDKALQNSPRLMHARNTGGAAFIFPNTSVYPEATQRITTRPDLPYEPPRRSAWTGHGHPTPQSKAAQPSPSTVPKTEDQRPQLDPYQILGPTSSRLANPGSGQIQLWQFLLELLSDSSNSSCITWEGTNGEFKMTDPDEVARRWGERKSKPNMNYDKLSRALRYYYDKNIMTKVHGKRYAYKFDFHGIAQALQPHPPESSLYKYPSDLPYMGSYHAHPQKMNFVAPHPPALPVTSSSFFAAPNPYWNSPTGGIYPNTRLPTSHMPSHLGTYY
# In short: as §1
# ELF1 = ELF1 (Homo sapiens, UniProt P32519 1-619); details: protein: recombinant; tags: N-terminal GST; dsDNA, one strand shown
# In short: as §1
# EHF = target: T5, EHF (Homo sapiens, UniProt Q9NZC4 1-300); details: protein: recombinant; tags: N-terminal GST; dsDNA, one strand shown
# T5 sequence: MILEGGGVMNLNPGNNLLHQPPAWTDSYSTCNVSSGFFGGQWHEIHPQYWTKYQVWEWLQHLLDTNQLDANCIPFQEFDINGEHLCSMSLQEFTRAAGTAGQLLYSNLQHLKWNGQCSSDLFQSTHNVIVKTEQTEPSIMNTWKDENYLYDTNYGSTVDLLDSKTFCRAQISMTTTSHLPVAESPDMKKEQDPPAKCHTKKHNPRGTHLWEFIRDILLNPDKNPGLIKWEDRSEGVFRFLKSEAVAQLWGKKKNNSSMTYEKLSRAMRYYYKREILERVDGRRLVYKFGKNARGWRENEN
# In short: as §1
# SPI1 = SPI1 (Homo sapiens, UniProt P17947 1-270); details: protein: recombinant; tags: N-terminal GST; dsDNA, one strand shown
# In short: as §1
# SPIB = SPIB (Homo sapiens, UniProt Q01892 1-262); details: protein: recombinant; tags: N-terminal GST; dsDNA, one strand shown
# In short: as §1
# ELK3 = target: T6, ELK3 (Homo sapiens, UniProt P41970 1-407); details: protein: recombinant; tags: N-terminal GST; dsDNA, one strand shown
# T6 sequence: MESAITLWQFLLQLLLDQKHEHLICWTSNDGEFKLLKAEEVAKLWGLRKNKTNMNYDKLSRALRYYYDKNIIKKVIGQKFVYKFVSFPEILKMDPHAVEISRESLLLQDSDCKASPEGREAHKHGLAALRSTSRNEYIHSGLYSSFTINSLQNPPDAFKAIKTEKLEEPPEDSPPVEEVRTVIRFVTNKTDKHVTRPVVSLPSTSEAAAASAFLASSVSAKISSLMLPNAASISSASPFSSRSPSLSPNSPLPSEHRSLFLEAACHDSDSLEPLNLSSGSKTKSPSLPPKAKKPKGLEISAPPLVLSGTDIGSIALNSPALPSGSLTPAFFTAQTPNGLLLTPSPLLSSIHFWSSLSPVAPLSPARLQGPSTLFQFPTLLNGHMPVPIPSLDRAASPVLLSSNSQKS
# In short: as §1
# FEV = target: T7, FEV (Homo sapiens, UniProt Q99581 1-238); details: protein: recombinant; tags: N-terminal GST; dsDNA, one strand shown
# T7 sequence: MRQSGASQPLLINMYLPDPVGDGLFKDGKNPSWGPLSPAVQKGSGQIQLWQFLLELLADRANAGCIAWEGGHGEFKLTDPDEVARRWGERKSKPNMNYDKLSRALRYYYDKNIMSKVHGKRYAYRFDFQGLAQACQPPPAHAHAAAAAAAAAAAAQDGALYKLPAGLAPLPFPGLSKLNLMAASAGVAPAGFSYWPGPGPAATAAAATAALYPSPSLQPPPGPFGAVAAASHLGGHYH
# In short: as §1
# ETV5 = ETV5 (Homo sapiens, UniProt P41161 1-510); details: protein: recombinant; tags: N-terminal GST; dsDNA, one strand shown
# In short: as §1
# HSF1 = HSF1 (Homo sapiens, UniProt Q00613 1-529); details: protein: recombinant; tags: N-terminal GST; chain copies: 3; dsDNA, one strand shown
# In short: as §1
# SPIC = target: T8, SPIC (Homo sapiens, UniProt Q8N5J4 1-248); details: protein: recombinant; tags: N-terminal GST; dsDNA, one strand shown
# T8 sequence: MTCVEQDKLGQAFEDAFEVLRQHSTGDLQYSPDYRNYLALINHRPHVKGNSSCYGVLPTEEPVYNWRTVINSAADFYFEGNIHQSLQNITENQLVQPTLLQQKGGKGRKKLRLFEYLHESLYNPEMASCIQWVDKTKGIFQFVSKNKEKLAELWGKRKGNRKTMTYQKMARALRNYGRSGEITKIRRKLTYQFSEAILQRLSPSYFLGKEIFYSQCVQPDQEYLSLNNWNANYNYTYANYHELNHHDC
# In short: as §1
# ELF4 = ELF4 (Homo sapiens, UniProt Q99607 1-663); details: protein: recombinant; tags: N-terminal GST; dsDNA, one strand shown
# In short: as §1
# ELK4 = target: T9, ELK4 (Homo sapiens, UniProt P28324-2 1-405); details: protein: recombinant; tags: N-terminal GST; dsDNA, one strand shown
# T9 sequence: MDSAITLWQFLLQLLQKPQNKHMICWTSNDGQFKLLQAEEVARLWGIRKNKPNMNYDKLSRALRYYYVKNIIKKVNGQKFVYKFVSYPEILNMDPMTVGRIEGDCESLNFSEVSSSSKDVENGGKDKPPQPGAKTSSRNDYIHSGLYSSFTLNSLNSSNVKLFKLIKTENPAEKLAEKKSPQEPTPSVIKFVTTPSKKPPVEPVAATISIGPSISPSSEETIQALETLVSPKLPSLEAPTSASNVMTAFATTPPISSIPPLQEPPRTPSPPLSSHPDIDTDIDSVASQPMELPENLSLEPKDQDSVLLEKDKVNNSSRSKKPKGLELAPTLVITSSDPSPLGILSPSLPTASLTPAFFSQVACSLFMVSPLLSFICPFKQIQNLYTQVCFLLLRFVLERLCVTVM
# In short: as §1
# ETV2 = target: T10, ETV2 (Homo sapiens, UniProt O00321 1-342); details: protein: recombinant; tags: N-terminal GST; dsDNA, one strand shown
# T10 sequence: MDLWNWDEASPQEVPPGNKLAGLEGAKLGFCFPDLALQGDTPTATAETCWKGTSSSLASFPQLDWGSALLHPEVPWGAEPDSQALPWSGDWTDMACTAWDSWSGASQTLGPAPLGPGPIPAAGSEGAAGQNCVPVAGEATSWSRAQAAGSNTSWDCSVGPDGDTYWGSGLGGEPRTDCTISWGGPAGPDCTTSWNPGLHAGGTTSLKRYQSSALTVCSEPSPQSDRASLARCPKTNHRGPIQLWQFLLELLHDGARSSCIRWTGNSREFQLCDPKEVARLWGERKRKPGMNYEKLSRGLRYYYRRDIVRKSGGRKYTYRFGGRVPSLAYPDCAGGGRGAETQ
# In short: as §1
# ELF3 = target: T11, ELF3 (Homo sapiens, UniProt P78545 1-371); details: protein: recombinant; tags: N-terminal GST; dsDNA, one strand shown
# T11 sequence: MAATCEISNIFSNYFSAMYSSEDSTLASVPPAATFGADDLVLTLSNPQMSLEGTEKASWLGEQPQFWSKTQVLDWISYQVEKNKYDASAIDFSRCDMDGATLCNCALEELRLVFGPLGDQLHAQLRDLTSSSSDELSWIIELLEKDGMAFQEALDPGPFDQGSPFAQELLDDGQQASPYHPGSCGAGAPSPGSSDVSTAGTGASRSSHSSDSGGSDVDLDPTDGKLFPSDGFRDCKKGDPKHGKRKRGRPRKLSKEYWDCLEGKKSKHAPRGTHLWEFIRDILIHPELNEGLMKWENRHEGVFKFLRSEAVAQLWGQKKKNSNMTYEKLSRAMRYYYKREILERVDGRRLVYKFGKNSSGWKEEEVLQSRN
# In short: as §1
# CRX = CRX (Homo sapiens, UniProt O43186 1-299); details: protein: recombinant; tags: N-terminal GST; dsDNA, one strand shown
# In short: as §1
# ETV1 = ETV1 (Homo sapiens, UniProt P50549 1-477); details: protein: recombinant; tags: N-terminal GST; dsDNA, one strand shown
# In short: as §1
# CRX, sequence (O43186 whole entry): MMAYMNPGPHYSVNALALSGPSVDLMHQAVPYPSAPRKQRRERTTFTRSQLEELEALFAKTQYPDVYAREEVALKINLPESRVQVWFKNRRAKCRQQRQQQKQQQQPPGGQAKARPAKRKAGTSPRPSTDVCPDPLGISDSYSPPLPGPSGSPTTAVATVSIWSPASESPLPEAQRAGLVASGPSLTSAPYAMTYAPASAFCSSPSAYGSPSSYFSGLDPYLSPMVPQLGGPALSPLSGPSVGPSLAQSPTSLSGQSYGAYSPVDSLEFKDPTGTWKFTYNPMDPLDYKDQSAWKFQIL
# ELF1, sequence (P32519 whole entry): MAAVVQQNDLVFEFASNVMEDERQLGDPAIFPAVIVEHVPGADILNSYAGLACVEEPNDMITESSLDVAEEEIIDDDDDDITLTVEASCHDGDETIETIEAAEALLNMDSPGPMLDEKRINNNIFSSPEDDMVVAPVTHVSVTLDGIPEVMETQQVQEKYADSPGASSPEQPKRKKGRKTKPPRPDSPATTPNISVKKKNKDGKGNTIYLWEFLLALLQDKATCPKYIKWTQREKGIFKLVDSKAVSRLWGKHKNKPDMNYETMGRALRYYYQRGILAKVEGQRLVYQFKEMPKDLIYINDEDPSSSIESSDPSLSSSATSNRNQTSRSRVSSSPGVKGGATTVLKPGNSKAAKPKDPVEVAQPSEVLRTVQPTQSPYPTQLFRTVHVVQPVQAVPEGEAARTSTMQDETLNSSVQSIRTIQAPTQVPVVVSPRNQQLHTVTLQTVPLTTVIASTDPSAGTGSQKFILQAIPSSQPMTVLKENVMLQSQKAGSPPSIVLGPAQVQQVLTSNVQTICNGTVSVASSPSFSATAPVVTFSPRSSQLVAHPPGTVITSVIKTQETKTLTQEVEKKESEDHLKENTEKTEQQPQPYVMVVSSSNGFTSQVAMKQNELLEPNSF
# ETV5, sequence (P41161 whole entry): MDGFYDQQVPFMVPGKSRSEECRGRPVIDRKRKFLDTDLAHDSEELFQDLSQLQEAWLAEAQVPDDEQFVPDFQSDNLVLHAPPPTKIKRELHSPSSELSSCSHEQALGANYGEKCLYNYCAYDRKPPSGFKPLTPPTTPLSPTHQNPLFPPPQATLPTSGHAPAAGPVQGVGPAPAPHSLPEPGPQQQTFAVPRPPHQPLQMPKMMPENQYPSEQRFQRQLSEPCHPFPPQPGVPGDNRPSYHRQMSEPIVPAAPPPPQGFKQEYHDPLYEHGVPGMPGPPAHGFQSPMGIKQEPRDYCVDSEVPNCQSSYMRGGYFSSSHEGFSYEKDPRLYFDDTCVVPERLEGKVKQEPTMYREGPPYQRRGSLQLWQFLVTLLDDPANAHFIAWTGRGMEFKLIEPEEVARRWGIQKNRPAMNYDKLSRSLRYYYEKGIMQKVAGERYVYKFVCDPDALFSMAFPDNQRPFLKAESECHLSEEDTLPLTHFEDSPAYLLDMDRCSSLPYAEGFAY
# ELF4, sequence (Q99607 whole entry): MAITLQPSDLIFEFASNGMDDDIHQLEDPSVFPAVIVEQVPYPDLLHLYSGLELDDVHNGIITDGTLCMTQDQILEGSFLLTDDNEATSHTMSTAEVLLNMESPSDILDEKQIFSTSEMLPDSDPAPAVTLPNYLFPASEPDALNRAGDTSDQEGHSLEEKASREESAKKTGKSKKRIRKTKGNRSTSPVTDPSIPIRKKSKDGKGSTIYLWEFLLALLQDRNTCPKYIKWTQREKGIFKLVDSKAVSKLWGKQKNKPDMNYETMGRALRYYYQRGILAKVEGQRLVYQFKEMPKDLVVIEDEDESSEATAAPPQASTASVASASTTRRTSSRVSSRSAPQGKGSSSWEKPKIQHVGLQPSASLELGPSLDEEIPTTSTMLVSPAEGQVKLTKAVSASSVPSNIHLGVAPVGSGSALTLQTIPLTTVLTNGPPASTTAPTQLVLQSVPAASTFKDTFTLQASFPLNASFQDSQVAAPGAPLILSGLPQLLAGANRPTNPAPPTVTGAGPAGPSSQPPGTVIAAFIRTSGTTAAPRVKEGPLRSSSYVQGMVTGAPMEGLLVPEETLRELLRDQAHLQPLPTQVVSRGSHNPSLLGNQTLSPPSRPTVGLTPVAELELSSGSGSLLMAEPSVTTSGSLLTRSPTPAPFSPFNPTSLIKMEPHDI
# SPIB, sequence (Q01892 whole entry): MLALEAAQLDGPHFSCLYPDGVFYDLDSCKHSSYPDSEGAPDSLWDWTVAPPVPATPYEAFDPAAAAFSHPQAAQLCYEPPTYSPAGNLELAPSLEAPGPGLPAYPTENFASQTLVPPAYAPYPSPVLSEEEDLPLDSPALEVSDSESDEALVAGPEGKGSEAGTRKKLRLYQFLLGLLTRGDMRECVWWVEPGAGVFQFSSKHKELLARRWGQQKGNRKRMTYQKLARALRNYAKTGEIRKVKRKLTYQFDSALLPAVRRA
# ETV1, sequence (P50549 whole entry): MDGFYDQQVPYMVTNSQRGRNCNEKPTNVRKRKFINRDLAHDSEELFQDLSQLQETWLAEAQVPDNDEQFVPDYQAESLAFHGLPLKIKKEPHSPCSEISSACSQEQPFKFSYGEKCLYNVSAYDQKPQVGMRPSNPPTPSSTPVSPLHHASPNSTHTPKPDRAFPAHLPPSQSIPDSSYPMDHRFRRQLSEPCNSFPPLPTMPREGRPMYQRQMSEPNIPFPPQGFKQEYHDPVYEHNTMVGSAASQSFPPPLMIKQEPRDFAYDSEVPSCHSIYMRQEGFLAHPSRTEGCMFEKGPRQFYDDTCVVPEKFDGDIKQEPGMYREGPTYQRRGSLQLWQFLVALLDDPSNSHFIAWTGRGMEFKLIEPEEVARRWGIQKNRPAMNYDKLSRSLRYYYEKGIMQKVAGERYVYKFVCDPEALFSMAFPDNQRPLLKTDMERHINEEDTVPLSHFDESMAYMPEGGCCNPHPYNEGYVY
# HSF1, sequence (Q00613 whole entry): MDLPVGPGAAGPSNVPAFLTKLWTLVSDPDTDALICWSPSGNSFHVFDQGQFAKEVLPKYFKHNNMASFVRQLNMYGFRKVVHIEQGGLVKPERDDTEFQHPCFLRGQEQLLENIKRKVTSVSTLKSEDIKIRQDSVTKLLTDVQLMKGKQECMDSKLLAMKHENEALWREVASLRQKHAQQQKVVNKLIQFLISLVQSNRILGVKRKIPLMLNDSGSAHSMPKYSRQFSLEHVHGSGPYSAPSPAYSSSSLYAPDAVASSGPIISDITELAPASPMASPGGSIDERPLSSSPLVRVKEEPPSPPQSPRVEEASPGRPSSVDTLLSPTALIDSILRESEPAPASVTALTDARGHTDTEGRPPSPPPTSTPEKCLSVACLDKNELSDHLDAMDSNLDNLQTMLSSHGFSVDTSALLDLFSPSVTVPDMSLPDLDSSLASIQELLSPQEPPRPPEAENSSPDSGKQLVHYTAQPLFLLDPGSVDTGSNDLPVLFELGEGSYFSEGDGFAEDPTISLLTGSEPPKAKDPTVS
sequence,measurement,setting,value
TATTCA,binding signal,FLI1,"1.31 fold enrichment (6-mer frequency, TF over GST control)"
same,binding signal,ELK1,"1.26 fold enrichment (6-mer frequency, TF over GST control)"
same,binding signal,GABPA,"1.23 fold enrichment (6-mer frequency, TF over GST control)"
same,binding signal,ERG,"1.29 fold enrichment (6-mer frequency, TF over GST control)"
same,binding signal,ELF1,"1.38 fold enrichment (6-mer frequency, TF over GST control)"
same,binding signal,EHF,"1.32 fold enrichment (6-mer frequency, TF over GST control)"
same,binding signal,SPI1,"1.29 fold enrichment (6-mer frequency, TF over GST control)"
same,binding signal,SPIB,"1.27 fold enrichment (6-mer frequency, TF over GST control)"
same,binding signal,ELK3,"1.35 fold enrichment (6-mer frequency, TF over GST control)"
same,binding signal,FEV,"1.28 fold enrichment (6-mer frequency, TF over GST control)"
same,binding signal,ETV5,"1.33 fold enrichment (6-mer frequency, TF over GST control)"
same,binding signal,HSF1,"1.32 fold enrichment (6-mer frequency, TF over GST control)"
same,binding signal,SPIC,"1.47 fold enrichment (6-mer frequency, TF over GST control)"
same,binding signal,ELF4,"1.29 fold enrichment (6-mer frequency, TF over GST control)"
same,binding signal,ELK4,"1.33 fold enrichment (6-mer frequency, TF over GST control)"
same,binding signal,ETV2,"1.35 fold enrichment (6-mer frequency, TF over GST control)"
same,binding signal,ELF3,"1.31 fold enrichment (6-mer frequency, TF over GST control)"
same,binding signal,CRX,"1.42 fold enrichment (6-mer frequency, TF over GST control)"
same,binding signal,ETV1,"1.28 fold enrichment (6-mer frequency, TF over GST control)"
